Screening data from PubChem.
SARS PLP yeast – blocks SARS-CoV papain-like protease in a yeast assay; AID 485353; actives 0.19% (n = 330,000); Potency, µM (highest dose often 32.9 µM), hits mostly activators; S. cerevisiae expressing SARS-CoV PLpro, growth rescue; calls by dose curve; note: nearly all actives have a fitted effect of over 55% in size
Pf growth 96h – inhibits malaria parasite growth, 96 h; Potency, µM (doses to about 28.7 µM), actives largely listed as inhibitors; P. falciparum luciferase reporter growth, 96 h; actives 6.9% (n = 320,000); AID 504834
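Compounds incubated with erythrocytes infected by luciferase-expressing P. falciparum (2% hematocrit, 0.05% parasitemia final) for 96 hours, 37 C in 5% CO2. Growth inhibition scored as decreased luciferase luminescence.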
Pf growth 48h – P. falciparum growth inhibition at 48 hours (one generation). P. falciparum luciferase growth in erythrocytes, 48 h. Potency, µM (highest dose often 28.7 µM), most hits filed as inhibitors. actives 5.9% (n = 310,000)
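A one-generation exposure of luciferase-tagged malaria parasites in RPMI 1640/Albumax erythrocyte culture, 37 C and 5% CO2. Inhibition is inferred from decreased luminescence after adding detection reagent.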
Sm TGR inh – inhibitors of Schistosoma mansoni thioredoxin glutathione reductase. Potency, µM (series often up to 114 µM), actives largely listed as inhibitors. purified TGR, DTNB reduction, TNB absorbance 405 nm. Q962Y6. actives 3% (n = 360,000); note: nearly all actives have a fitted effect of over 60% in size
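First, TGR (20 nM dispensed) and NADPH were mixed with compound. Second, a 15 min room-temperature incubation followed. Third, further NADPH and then DTNB were added to start the reaction. Finally, TNB absorbance was monitored kinetically.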
Numbers stand for hits; i = inactive; ? = inconclusive; nt = no result given; [ ] = remark or other dose. Most compounds without a hit are left out; they make up all but 12% or so of the library. Unless noted, calls come from the whole dose curve; as a rule, active = well fitted curve in the direction sought with a large enough effect; inconclusive = small, poorly fitted or top-dose-only effect, or another doubt; inactive = no such curve, though single readings can be large; an effect the other way counts as inactive or inconclusive.

SMILES	SARS PLP yeast	Pf growth 96h	Pf growth 48h	Sm TGR inh
CC1=C/C(=N\OS(=O)(=O)c2ccccc2)C(C)=CC1=O	i	4.1µM	nt	45µM
O=C1C2C3C=CC(O3)C2C(=O)N1CC(O)c1ccccc1 (stereo unspecified)	i	nt	i	11µM
CCOC(=O)c1cc(C#N)c(Oc2cccc(C(F)(F)F)c2)nc1-c1ccccc1	i	?	13µM	i
CN(CCc1ccccn1)C(=O)c1nn2c(C(F)(F)F)cc(-c3ccco3)nc2c1Cl	i	?	?	45µM
COc1ccccc1N(CC(=O)N1CCC(C)CC1)S(=O)(=O)c1ccc(C)cc1	nt	nt	nt	i
CC(C)(C)CN1CCN(CC#Cc2ccccc2)CC1CCO (stereo unspecified)	i	?	i	i
CCCCCCCNC1=CC(=O)CC(c2ccccc2)C1 (stereo unspecified)	i	?	9.3µM	i
Cc1ccc(N(C(=O)c2snc(C(N)=O)c2N)C(C(=O)NC2CCCC2)c2ccc(C)o2)cc1 (stereo unspecified)	i	?	10µM	i
Cc1ccc(CNC(=O)c2c[nH]c3ccc(S(=O)(=O)Nc4ccc(C(C)C)cc4)cc3c2=O)cc1	nt	nt	nt	i
CCCC(C(=O)OCC)P(=O)(c1ccccc1)c1ccccc1 (stereo unspecified)	i	?	nt	i
Cc1cccc(C)c1-n1c(C)cc(/C=N/NC(N)=S)c1C	10µM	?	nt	i
CC(C)Oc1ccc(CNC(=O)c2ccc(NC(=O)c3nsc4ccccc34)cc2)cc1	nt	nt	nt	i
CC(=O)[C@@]1(O)C(C)CC2C3C=C(C)C4=Cc5c(cnn5-c5ccccc5)C[C@]4(C)C3C(O)C[C@@]21C (stereo partly specified)	i	10µM	5.2µM	i
COCCNC(=O)Cn1cnc2c(cnn2-c2ccc(C)cc2)c1=O	i	?	i	89.1µM
CCCCn1nnnc1SCC(=O)NCc1ccco1	nt	i	i	39.8µM
CC(C)COC(=O)C1C(=O)CC(C)(O)C(C(=O)OCC(C)C)C1c1cccnc1 (stereo unspecified)	i	nt	9.3µM	i
NS(=O)(=O)c1ccc(CNC(=S)NC2CCCC2)cc1	i	13µM	i	i
Cc1ccccc1-c1cc(C(=O)NCc2cccc(C(F)(F)F)c2)nn1CC1CC(c2cccc([N+](=O)[O-])c2)=NO1 (stereo unspecified)	i	6.57µM	3.7µM	i
Cc1ccc(C)c(Cn2c(=O)cc(C)c3c(C)nn(C)c32)c1	nt	nt	nt	i
CSCCn1c(C(C)(C)C)cc(C(=O)O)c1C	i	8.3µM	i	i
O=c1[nH]c2cc3c(cc2cc1C(c1nnnn1Cc1ccccc1)N1CCCCCC1)OCCO3 (stereo unspecified)	i	?	nt	?
COc1ccc(CCn2c(=N)c(S(=O)(=O)c3ccc(Cl)cc3)cc3c(=O)n4ccccc4nc32)cc1	i	2.6µM	4.7µM	i
Cc1ccc(NC(=O)C2CCCN(S(=O)(=O)c3ccc4[nH]c(=O)ccc4c3)C2)cc1Cl (stereo unspecified)	nt	nt	nt	i
Cc1ccc(NC(=O)C2CCCN(S(=O)(=O)c3cccc4cccnc34)C2)c(C)c1 (stereo unspecified)	nt	nt	nt	i
O=C(COc1ccccc1)Nc1ccccc1N1CCN(c2ccc(F)cc2)CC1	i	i	i	i
SMILES	SARS PLP yeast	Pf growth 96h	Pf growth 48h	Sm TGR inh
CCN(C(=O)c1coc(=O)c(Br)c1)c1ccc2c(c1)OCO2	i	?	?	45µM
CC1c2[nH]c3ccccc3c2C[C@H]2C(=O)N(CCCO)CC(=O)N12 (stereo partly specified)	i	i	i	i
Cc1cccc(NC(=O)/C(=C\c2ccc([N+](=O)[O-])o2)NC(=O)c2ccc(Cl)cc2)c1	i	i	?	i
CCOC(=O)[C@H]1[C@H]2COc3ccc(Cl)cc3[C@@H]2N2C(=O)CN(Cc3ccc(F)cc3)C(=O)[C@@]12C	i	?	?	i
O=c1[nH]nc(CNc2ccc(O)cc2)c2ccccc12	i	nt	?	35.5µM
CCOc1ccc(-c2cnc(NCc3cccc(Cl)c3)n2C)cc1	nt	nt	nt	i
NC(=O)C1CC2(NC(=O)NC2=O)c2cc(F)ccc2O1 (stereo unspecified)	nt	i	i	nt
CC(NC(=O)OCc1ccccc1)C(=O)OCN1C(=O)c2ccccc2C1=O (stereo unspecified)	i	12µM	i	i
COc1ccccc1N1CCN(CC(=O)Nc2ccccc2C(=O)NC(C)c2ccccc2)CC1 (stereo unspecified)	i	?	11.7µM	i
CCCCCNC1=CC(=O)CC(c2ccccc2)C1 (stereo unspecified)	i	i	?	i
CCn1c(-c2ccccc2Cl)nn(CC(=O)Nc2cc(Cl)ccc2Cl)c1=S	i	10µM	?	i
Cc1ccc(NC(=O)CN(C)C(=O)c2cccnc2Nc2cccc(C(F)(F)F)c2)cc1	i	9.3µM	?	i
CCOc1ncccc1C(=O)Nc1ccc(C)c(S(=O)(=O)N2CCCCCC2)c1	i	?	13.1µM	i
Cc1ccc2[nH]c3c(N4CCc5ccccc5C4)ncnc3c2c1	i	?	?	i
CCc1ccc(NC(=O)CSC2=Nc3ccccc3C3=NC(CCC(=O)NCc4ccco4)C(=O)N23)cc1 (stereo unspecified)	nt	nt	nt	i
O=C(Cn1c(SCC(=O)Nc2ccc(F)cc2)nc2ccccc21)NCc1ccccc1Cl	nt	nt	nt	i
CN1C=C/C(=C\c2cc[n+](C)c3ccccc23)c2ccccc21	i	11.7µM	?	i
O=C(CCc1ccccn1)N1CCCC(N2CCN(c3cccc(C(F)(F)F)c3)CC2)C1 (stereo unspecified)	i	?	?	?
COC(=O)c1c(S(C)(=O)=O)nc(-c2ccccc2)[nH]c1=O	i	?	i	25µM
COc1cccc(-n2nnnc2SCC(=O)c2cc(OC)ccc2OC)c1	i	11.7µM	i	i
Cc1oc2ccc(O)c(CN3CCN(Cc4ccccc4)CC3)c2c1C(=O)Nc1ccccc1	nt	nt	nt	i
COc1ccc2nc(NC(=S)N(C)C)sc2c1	i	nt	i	i
COC(=O)c1cccc(NC(=O)c2nsc3ccccc23)c1	nt	nt	nt	i
COc1cccc(C2NC(=O)NC(O)(C(F)(F)F)C2C(=O)c2cccnc2)c1OC (stereo unspecified)	i	nt	?	22µM
CCOC(=O)c1c(C)[nH]c(CCC(=O)NCc2cc(Br)ccc2OC)c1C	nt	nt	nt	i
O=S(=O)(c1ccccc1)c1nc(-c2ccccc2Cl)oc1NCCCN1CCOCC1	i	nt	nt	nt
Cc1[nH]c2ccc(C(=O)OCCN(C)C)cc2c1C	i	4.7µM	i	i
COc1cc(NC(=O)CCc2c(C)nn(-c3ccc4nnc(C)n4n3)c2C)cc(OC)c1OC	nt	nt	nt	i
Cc1c2cnn(CC(=O)Nc3cccc(C(F)(F)F)c3)c(=O)c2c(C)n1Cc1ccccc1Cl	nt	nt	nt	i
